# Reference: PubChem BioAssay AID2435 (The Scripps Research Institute Molecular Screening Center, 2010)
# Screen size: about 320,000 compounds; about 1,000 (0.31%) were called active.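 Rule for the calls: active = activation above the mean of all tested compounds plus 3 SD, cutoff set per screening run (cut at about 20% in these data); inactive = the rest.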 The sample as a whole holds a higher share of actives than the screen did.
# Target: Oxytocin receptor (Homo sapiens) (UniProt P30559)
# Assay: oxytocin receptor activation by calcium flux – fluorescence, CHO-OTR cells, Fluo-8 calcium, primary screen (AID 2435);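 note: peak over basal fluorescence ratio from a 100 s FLIPR kinetic read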
# Conditions: Fluo-8 calcium fluorescence, at 3 µM, active compounds read high, normalized: DMSO 0%, oxytocin 100%
# Oxytocin receptor (Homo sapiens), sequence (P30559 whole entry, looked up): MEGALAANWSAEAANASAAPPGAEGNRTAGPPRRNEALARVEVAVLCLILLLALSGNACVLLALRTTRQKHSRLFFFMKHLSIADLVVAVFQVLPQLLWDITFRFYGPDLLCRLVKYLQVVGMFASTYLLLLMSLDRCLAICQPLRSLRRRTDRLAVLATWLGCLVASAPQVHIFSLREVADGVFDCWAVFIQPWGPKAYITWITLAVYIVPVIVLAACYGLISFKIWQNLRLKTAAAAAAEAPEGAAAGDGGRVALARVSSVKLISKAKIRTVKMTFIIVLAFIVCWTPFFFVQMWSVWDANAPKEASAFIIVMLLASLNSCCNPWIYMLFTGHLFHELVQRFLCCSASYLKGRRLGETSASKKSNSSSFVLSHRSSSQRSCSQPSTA
row,Structure (SMILES),activation
1,Cc1cccc(OCC(=O)NC(=S)Nc2ccccc2N2CCOCC2)c1,-0.15% (inactive)
2,NC(=O)C1=C[C@@H](c2csc3ccccc23)C[C@@H](OCc2ccc(CO)cc2)O1,5% (inactive)
3,O=C(O)CCn1c(O)c(C=C2N=c3ccccc3=N2)sc1=S,0.13% (inactive)
4,CCN(Cc1ccccc1)C(=O)CSc1nc(C)cc2c1C(=O)OC2,1.04% (inactive)
5,CCN(CC)CCCNC(=O)CCc1ccccc1,-0.47% (inactive)
6,COc1ccc(OC)c(C(C)NC(=S)Nc2ccc(S(=O)(=O)Nc3ncccn3)cc2)c1 (stereo not drawn),-0.31% (inactive)
7,C=CCSc1nc2c(c(=O)[nH]c(=O)n2C)n1Cc1ccccc1,-0.23% (inactive)
8,COC(=O)c1nn(-c2cccc(Cl)c2)ccc1=O,0.3% (inactive)
9,CCCCCCCCCCOC(=O)Cn1c(COc2ccc(C)cc2)[n+](C)c2ccccc21,-1.93% (inactive)
10,CCOC(=O)N1CCN(C(=O)CSc2nc(=O)n3cccc(C)c3n2)CC1,-0.13% (inactive)
11,Cc1c(Br)c([N+](=O)[O-])nn1CC(=O)Nc1sc2c(c1C(=O)OC(C)C)CCC(C)C2 (stereo not drawn),0.81% (inactive)
12,CC(C)(C)c1ccc(/C=C/C(=O)Nc2ncccn2)cc1,-1.37% (inactive)
13,Cc1ccccc1NC(=S)NC(=O)Cc1ccc(Cl)cc1,28% (active)
14,Cn1c(C(=O)OC(C(=O)NC2CCCCC2)c2ccccn2)cc2sccc21 (stereo not drawn),-2.18% (inactive)
15,Nc1ccc2nc3c(=O)[nH]c(=S)[nH]c3nc2c1,35.4% (active)
16,COC(=O)CSc1nc2ccccc2c(=O)n1Cc1ccccc1,-1.02% (inactive)
17,Cc1cc(C(=O)NC2CCN(Cc3ccccc3)CC2)n[nH]1,0.51% (inactive)
18,Cc1ccc(CNC(=O)c2ccc3c(c2)S(=O)(=O)c2ccccc2C3=O)cc1,-0.21% (inactive)
19,CC(=O)Nc1ccc(S(=O)(=O)N(C)c2ccc(OCC(=O)OCC(=O)N3CCCCC3)cc2)cc1,0.24% (inactive)
20,OCCCC1CCCCN1Cc1nc(Cc2ccccc2Cl)no1 (stereo not drawn),1.04% (inactive)

row,Structure (SMILES),activation
1,Cc1ccc(C(=O)Cc2nnc(C)s2)cc1,-0.26% (inactive)
2,CCOC(=O)N1CCN(C(=O)C2CC(c3ccc(F)cc3)=NO2)CC1 (stereo not drawn),0.22% (inactive)
3,CC1CCCN(CCCNC(=O)CN2C(=O)COc3ccc(S(=O)(=O)N4CCOCC4)cc32)C1 (stereo not drawn),0.7% (inactive)
4,c1ccc2c(CCN3CCNC[C@H]3Cc3cccc4ccccc34)cccc2c1,8.2% (inactive)
5,CC(C)Oc1c(Br)cc(Br)cc1/C=N/NC(N)=S,-1.11% (inactive)
6,CCc1nn(CCCC(=O)NC(C)c2ccccc2)c(=O)c2cc3occc3n12 (stereo not drawn),-0.99% (inactive)
7,O=C(CCCN=C1NS(=O)(=O)c2ccccc21)OCC(=O)c1ccc(F)c(F)c1,30.8% (active)
8,CC(=O)c1ccc(NC(=S)NC(=O)CC(C)C)cc1,-2.1% (inactive)
9,CCOc1ccc(Cn2nnc(C(=O)NCc3ccccc3)c2N)cc1,32% (active)
10,Cc1ccccc1CSc1nnc(-c2ccccc2)c(=O)[nH]1,0.69% (inactive)
11,COc1ccccc1NC(=O)CCCc1c[nH]c2ccccc12,-0.34% (inactive)
12,COc1ccc(-c2csc3ncnc(N4CCN(S(=O)(=O)c5ccccc5C#N)CC4)c23)cc1,-0.22% (inactive)
13,Cc1ccc(S(=O)(=O)N(CC(=O)NN=C2CCN(C)CC2)c2ccc(F)cc2)cc1,-1.6% (inactive)
14,O=C(c1ccco1)N1CCN(C(=O)C2CC(c3ccc(F)cc3)=NO2)CC1 (stereo not drawn),38.1% (active)
15,CC1CCN(CCC(=O)Nc2ccccc2)CC1,-0.16% (inactive)
16,CCC(C(=O)Nc1ccc(C(C)C)cc1)c1ccccc1 (stereo not drawn),41.5% (active)
17,O=C(/C=C(O)/C=C/c1ccc(O)cc1)/C=C/c1ccc(O)cc1,99.9% (active)
18,O=c1[nH][nH]c(C(F)(F)F)c1C=NCc1ccccc1Cl,1.38% (inactive)
19,COc1ccc(C(=O)NC(=S)NNC(=O)CCc2ccccc2)cc1,46% (active)
20,COc1ccc(C(=O)NC2CCN(C(=S)NCCc3ccccc3)CC2)cc1,-0.97% (inactive)

row,Structure (SMILES),activation
1,N#CCCN(C(=O)COC(=O)c1ccc2c(c1)OCCO2)c1ccccc1,1.54% (inactive)
2,COc1ccc(OCCCn2cccc2/C=C2/C(=N)N3OC(C)=CC3=NC2=O)cc1,1.35% (inactive)
3,CCCC(O)(c1ccc(OC)cc1)C(CN(C)C)c1ccccc1 (stereo not drawn),1.32% (inactive)
4,N#C/C(=C/c1ccc(N2CCOCC2)o1)C(=O)N1CCOCC1,4.33% (inactive)
5,CN(C(=O)CN(CCO)CC(=O)N(C)C(C)(C)Cc1ccccc1)C(C)(C)Cc1ccccc1,50.2% (active)
6,CC(C)(C)NCC(O)COc1cccc2[nH]c(=O)[nH]c12 (stereo not drawn),-0.01% (inactive)
7,CC1(C)Oc2ccc3ccc(=O)oc3c2/C(=N/O)C1=O,-0.3% (inactive)
8,c1ccc2c(c1)OCC(CNc1ncnc3nc[nH]c13)O2 (stereo not drawn),80.8% (active)
9,Cc1nc(-c2ccccc2)cn2c1nc1ccccc12,-2.1% (inactive)
10,CN(C)c1ccc(/C=C2\NC(=S)N(Cc3ccccc3)C2=O)cc1,51.8% (active)
11,COc1ccccc1NC(=O)/C=C/C(N)=O,0.46% (inactive)
12,CCOc1ccc(/C=C(/NC(=O)c2ccccc2)C(=O)NCCC(=O)O)cc1,0.74% (inactive)
13,O=C(c1ccco1)N1CCN(C(=O)C2CC(c3ccc(Cl)c(Cl)c3)=NO2)CC1 (stereo not drawn),5.71% (inactive)
14,COc1cc(OC)c(-n2c(C)cc(C=O)c2C)cc1Cl,-0.29% (inactive)
15,CCOC(=O)Cn1c(-c2cccnc2Cl)nc2ccccc21,0.33% (inactive)
16,CSc1ncccc1C(=O)Nc1cccc(S(=O)(=O)N2CCOCC2)c1,3.66% (inactive)
17,CC1CN(S(=O)(=O)c2ccc(C(=O)NN3CCN(C)CC3)cc2)CC(C)O1 (stereo not drawn),0.04% (inactive)
18,Cc1onc(-c2ccccc2)c1C(=O)Nc1ccccc1C#N,-1.5% (inactive)
